“And” between values parts separate entries of the source, which are not always exact repeats. Equal values may be shown once. Over roughly 2,900 compounds, “NF-kB SEAP reporter activity, fold change vs agonist alone” has its median near 0.99; the highest 2% begin near 2.6. The entries come from a sample that favours the highest values as a whole.
What was measured:
RAW-Dual [1] = test: NF-kB SEAP reporter activity, fold change vs agonist alone; higher = enhanced NF-kB activity
In short: (§1)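 Cytotoxic wells were those whose IncuCyte confluency was below 70% of agonist controls in both mask sets. The cells were RAW-Dual macrophages at 50,000 cells/well in DMEM on 384-well plates, dosed with 50 nL of library stock by pin tool, stimulated with a PRR agonist 1 h later, and kept at 37 °C, 5% CO2 for 20 hours. IRF and NF-κB reporter activity, as fold change over agonist-alone wells, came from supernatant read by QuantiLuc luminescence and QuantiBlue absorbance, respectively.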

RAW-Dual [2] = test: NF-kB SEAP reporter activity, fold change vs agonist alone; cytotoxicity flag (confluency mask): not cytotoxic; higher = enhanced NF-kB activity
In short: as §1

RAW-Dual [3] = test: NF-kB SEAP reporter activity, fold change vs agonist alone; cytotoxicity flag (confluency mask): cytotoxic (confluency <70% of control); higher = enhanced NF-kB activity
In short: as §1

[4] = agonist: ODN 1826 (TLR9) 0.5 ug/mL
[5] = agonist: Pam2CSK4 (TLR2/6) 0.1 ug/mL
[6] = agonist: Pam3CSK4 (TLR2/1) 0.1 ug/mL
[7] = library stock concentration (final ~1000-fold dilution): 10 mM, cytotoxicity flag (confluency mask): not cytotoxic, agonist: Imiquimod (TLR7) […]
[8] = library stock concentration (final ~1000-fold dilution): 10 mM, cytotoxicity flag (confluency mask): not cytotoxic, agonist: MPLA (TLR4) […]
[9] = library stock concentration (final ~1000-fold dilution): 10 mM, cytotoxicity flag (confluency mask): cytotoxic (confluency <70% of control), agonist: Imiquimod (TLR7) […]
[10] = library stock concentration (final ~1000-fold dilution): 10 mM, cytotoxicity flag (confluency mask): cytotoxic (confluency <70% of control), agonist: MPLA (TLR4) […]

## CCc1ccc(NC(=O)Nc2c[nH]c3ccccc23)cc1
RAW-Dual [1]; library stock concentration (final ~1000-fold dilution): 1 mM, cytotoxicity flag (confluency mask): not cytotoxic, agonist: Imiquimod (TLR7) […]
  NF-kB SEAP reporter activity: 0.782
RAW-Dual [1]; library stock concentration (final ~1000-fold dilution): 1 mM, cytotoxicity flag (confluency mask): not cytotoxic, agonist: MPLA (TLR4) […]
  NF-kB SEAP reporter activity: 0.736

## CCc1ccc(NC(=O)Nc2c[nH]c3ccccc23)cc1 (library stock concentration (final ~1000-fold dilution): 1 mM)
RAW-Dual [2]; agonist: LPS (TLR4) 0.1 ug/mL
  NF-kB SEAP reporter activity: 0.445
RAW-Dual [2]; [4]
  NF-kB SEAP reporter activity: 0.702
RAW-Dual [2]; [5]
  NF-kB SEAP reporter activity: 0.417
RAW-Dual [2]; [6]
  NF-kB SEAP reporter activity: 0.365

## CN(C(=O)n1cnc(-c2ccc[n+]([O-])c2)c1)C1CCCCC1 (library stock concentration (final ~1000-fold dilution): 10 mM)
RAW-Dual [2]; agonist: LPS (TLR4) 0.1 ug/mL
  NF-kB SEAP reporter activity: 1.04
RAW-Dual [2]; [4]
  NF-kB SEAP reporter activity: 0.925
RAW-Dual [2]; [5]
  NF-kB SEAP reporter activity: 0.966
RAW-Dual [2]; [6]
  NF-kB SEAP reporter activity: 1.01

## CN(C(=O)n1cnc(-c2ccc[n+]([O-])c2)c1)C1CCCCC1
RAW-Dual [1]; [7]
  NF-kB SEAP reporter activity: 0.995
RAW-Dual [1]; [8]
  NF-kB SEAP reporter activity: 1.03

## CC(=O)Oc1cc2c(cc1Cl)C(c1ccccc1C(=O)O)c1cc(Cl)c(OC(C)=O)cc1O2
RAW-Dual [1]; [7]
  NF-kB SEAP reporter activity: 1.04
RAW-Dual [1]; [8]
  NF-kB SEAP reporter activity: 1.41

## CC(=O)Oc1cc2c(cc1Cl)C(c1ccccc1C(=O)O)c1cc(Cl)c(OC(C)=O)cc1O2 (library stock concentration (final ~1000-fold dilution): 10 mM)
RAW-Dual [2]; agonist: LPS (TLR4) 0.1 ug/mL
  NF-kB SEAP reporter activity: 1.48
RAW-Dual [2]; [4]
  NF-kB SEAP reporter activity: 1.24
RAW-Dual [2]; [5]
  NF-kB SEAP reporter activity: 1.12
RAW-Dual [2]; [6]
  NF-kB SEAP reporter activity: 1.05

## COc1cc(C2CC(c3ccccc3)=NN2C(N)=S)cc(OC)c1OC (centres undefined)
RAW-Dual [1]; [7]
  NF-kB SEAP reporter activity: 1.58
RAW-Dual [1]; [8]
  NF-kB SEAP reporter activity: 1.29

## COc1cc(C2CC(c3ccccc3)=NN2C(N)=S)cc(OC)c1OC (centres undefined) (library stock concentration (final ~1000-fold dilution): 10 mM)
RAW-Dual [2]; agonist: LPS (TLR4) 0.1 ug/mL
  NF-kB SEAP reporter activity: 1.16
RAW-Dual [2]; [4]
  NF-kB SEAP reporter activity: 1.25
RAW-Dual [2]; [5]
  NF-kB SEAP reporter activity: 0.997
RAW-Dual [2]; [6]
  NF-kB SEAP reporter activity: 1.13

## CCOc1cc(N2CCC(O)CC2)ccc1Nc1ncc2c(n1)N(C)c1ccccc1C(=O)N2C (library stock concentration (final ~1000-fold dilution): 10 mM)
RAW-Dual [2]; agonist: LPS (TLR4) 0.1 ug/mL
  NF-kB SEAP reporter activity: 3.72
RAW-Dual [2]; [4]
  NF-kB SEAP reporter activity: 1.57
RAW-Dual [2]; [5]
  NF-kB SEAP reporter activity: 1
RAW-Dual [2]; [6]
  NF-kB SEAP reporter activity: 1.48

## COc1cc(C(=O)N2CCC(N3CCN(C)CC3)CC2)ccc1Nc1ncc2c(n1)N(C)c1ccccc1C(=O)N2C (library stock concentration (final ~1000-fold dilution): 10 mM)
RAW-Dual [2]; agonist: LPS (TLR4) 0.1 ug/mL
  NF-kB SEAP reporter activity: 3.59
RAW-Dual [2]; [4]
  NF-kB SEAP reporter activity: 0.264
RAW-Dual [2]; [5]
  NF-kB SEAP reporter activity: 1.02
RAW-Dual [2]; [6]
  NF-kB SEAP reporter activity: 2.01

## COc1cc(C(=O)N2CCC(N3CCN(C)CC3)CC2)ccc1Nc1ncc2c(n1)N(C)c1ccccc1C(=O)N2C
RAW-Dual [1]; [7]
  NF-kB SEAP reporter activity: 1.48
RAW-Dual [1]; [8]
  NF-kB SEAP reporter activity: 2.66

## CCOc1cc(C(=O)N2CCC(N3CCN(C)CC3)CC2)ccc1Nc1ncc2c(n1)N(C1CCCC1)c1ccccc1C(=O)N2C
RAW-Dual [1]; [9]
  NF-kB SEAP reporter activity: 1.44
RAW-Dual [1]; [10]
  NF-kB SEAP reporter activity: 2.71

## CCOc1cc(C(=O)N2CCC(N3CCN(C)CC3)CC2)ccc1Nc1ncc2c(n1)N(C1CCCC1)c1ccccc1C(=O)N2C (library stock concentration (final ~1000-fold dilution): 10 mM)
RAW-Dual [3]; agonist: LPS (TLR4) 0.1 ug/mL
  NF-kB SEAP reporter activity: 5.49
RAW-Dual [3]; [4]
  NF-kB SEAP reporter activity: 1.31
RAW-Dual [3]; [5]
  NF-kB SEAP reporter activity: 1.36
RAW-Dual [3]; [6]
  NF-kB SEAP reporter activity: 3.42

## COc1cc(N2CCC(N)CC2)ccc1Nc1ncc(Cl)c(-c2c[nH]c3ccccc23)n1
RAW-Dual [1]; [9]
  NF-kB SEAP reporter activity: 0.251
RAW-Dual [1]; [10]
  NF-kB SEAP reporter activity: 0.226

## COc1cc(N2CCC(N)CC2)ccc1Nc1ncc(Cl)c(-c2c[nH]c3ccccc23)n1 (library stock concentration (final ~1000-fold dilution): 10 mM)
RAW-Dual [3]; agonist: LPS (TLR4) 0.1 ug/mL
  NF-kB SEAP reporter activity: 0.166
RAW-Dual [3]; [4]
  NF-kB SEAP reporter activity: 0.19
RAW-Dual [3]; [5]
  NF-kB SEAP reporter activity: 0.0626
RAW-Dual [3]; [6]
  NF-kB SEAP reporter activity: 0.118

## O=C(c1ccc(C(=O)N2CCC(N3CCCC3)CC2)c(Nc2ccccc2)c1)N1CCC(N2CCCC2)CC1 (library stock concentration (final ~1000-fold dilution): 10 mM)
RAW-Dual [2]; agonist: LPS (TLR4) 0.1 ug/mL
  NF-kB SEAP reporter activity: 0.933
RAW-Dual [2]; [4]
  NF-kB SEAP reporter activity: 0.944
RAW-Dual [2]; [5]
  NF-kB SEAP reporter activity: 1.04
RAW-Dual [2]; [6]
  NF-kB SEAP reporter activity: 1.33

## COc1cc(N2CCN(C)CC2)ccc1Nc1ncc2c(n1)N(C)c1ccccc1C(=O)N2
RAW-Dual [1]; [7]
  NF-kB SEAP reporter activity: 0.928
RAW-Dual [1]; [8]
  NF-kB SEAP reporter activity: 1.03

## COc1cc(N2CCN(C)CC2)ccc1Nc1ncc2c(n1)N(C)c1ccccc1C(=O)N2 (library stock concentration (final ~1000-fold dilution): 10 mM)
RAW-Dual [2]; agonist: LPS (TLR4) 0.1 ug/mL
  NF-kB SEAP reporter activity: 0.966
RAW-Dual [2]; [4]
  NF-kB SEAP reporter activity: 0.514
RAW-Dual [2]; [5]
  NF-kB SEAP reporter activity: 1.08
RAW-Dual [2]; [6]
  NF-kB SEAP reporter activity: 1.61

## CCOc1cc(N2CCC(O)CC2)ccc1Nc1ncc2c(n1)N(C)c1ccccc1C(=O)N2C
RAW-Dual [1]; [7]
  NF-kB SEAP reporter activity: 1.23
RAW-Dual [1]; [8]
  NF-kB SEAP reporter activity: 1.91

## O=C(c1ccc(C(=O)N2CCC(N3CCCC3)CC2)c(Nc2ccccc2)c1)N1CCC(N2CCCC2)CC1
RAW-Dual [1]; [7]
  NF-kB SEAP reporter activity: 0.917
RAW-Dual [1]; [8]
  NF-kB SEAP reporter activity: 1.12

## O=C(c1ccc(Nc2nccc(-c3cc4ccccc4s3)n2)cc1)N1CCC(N2CCCC2)CC1 (library stock concentration (final ~1000-fold dilution): 10 mM)
RAW-Dual [3]; agonist: LPS (TLR4) 0.1 ug/mL
  NF-kB SEAP reporter activity: 0.302 and 0.283
RAW-Dual [3]; [4]
  NF-kB SEAP reporter activity: 0.179 and 0.19
RAW-Dual [3]; [5]
  NF-kB SEAP reporter activity: 0.0736 and 0.0841
RAW-Dual [3]; [6]
  NF-kB SEAP reporter activity: 0.128 and 0.186

## CC1OC(=O)C(C)C1CC(O)C(C)(O)C1CCC2(O)C3=CC(=O)C4CC(O)C(O)CC4(C)C3CCC12C (centres undefined)
RAW-Dual [1]; [7]
  NF-kB SEAP reporter activity: 1.02
RAW-Dual [1]; [8]
  NF-kB SEAP reporter activity: 1.05

## CC1OC(=O)C(C)C1CC(O)C(C)(O)C1CCC2(O)C3=CC(=O)C4CC(O)C(O)CC4(C)C3CCC12C (centres undefined) (library stock concentration (final ~1000-fold dilution): 10 mM)
RAW-Dual [2]; agonist: LPS (TLR4) 0.1 ug/mL
  NF-kB SEAP reporter activity: 1.18
RAW-Dual [2]; [4]
  NF-kB SEAP reporter activity: 1.02
RAW-Dual [2]; [5]
  NF-kB SEAP reporter activity: 1.16
RAW-Dual [2]; [6]
  NF-kB SEAP reporter activity: 1.23

## CCOc1cc(N)c([N+](=O)[O-])cc1C(=O)NC1CCN(CC2CC=CCC2)CC1.O=C(O)C(O)C(O)C(=O)O (centres undefined) (library stock concentration (final ~1000-fold dilution): 10 mM)
RAW-Dual [2]; agonist: LPS (TLR4) 0.1 ug/mL
  NF-kB SEAP reporter activity: 1.38
RAW-Dual [2]; [4]
  NF-kB SEAP reporter activity: 0.18
RAW-Dual [2]; [5]
  NF-kB SEAP reporter activity: 0.898
RAW-Dual [2]; [6]
  NF-kB SEAP reporter activity: 0.739

Reference: the supplement of paper PMC10037445
